Screens: PubChem BioAssay, several laboratories
This is a sample that favours compounds with a hit; in the whole collection about 3.5% have one here.
FadD28 binding = blocks FadD28 binding to the bisubstrate probe; fluorescence polarization; inhibition, % at 12.5 µM; 0.22% of 360,000 active; AID 588549; in the data active = inhibition above about 8.5%, passing the limit was not always enough; inconclusive = no clear call, values can overlap the other calls
Mtb FBA inh = inhibitors of M. tuberculosis fructose-bisphosphate aldolase | P9WQA3 | purified M. tuberculosis FBA, fluorescence read-out | inhibition, % at 1 µM | 2.3% of 360,000 active | AID 588726; in the data active = inhibition above about 27%
Target sequence (P9WQA3 whole entry, looked up): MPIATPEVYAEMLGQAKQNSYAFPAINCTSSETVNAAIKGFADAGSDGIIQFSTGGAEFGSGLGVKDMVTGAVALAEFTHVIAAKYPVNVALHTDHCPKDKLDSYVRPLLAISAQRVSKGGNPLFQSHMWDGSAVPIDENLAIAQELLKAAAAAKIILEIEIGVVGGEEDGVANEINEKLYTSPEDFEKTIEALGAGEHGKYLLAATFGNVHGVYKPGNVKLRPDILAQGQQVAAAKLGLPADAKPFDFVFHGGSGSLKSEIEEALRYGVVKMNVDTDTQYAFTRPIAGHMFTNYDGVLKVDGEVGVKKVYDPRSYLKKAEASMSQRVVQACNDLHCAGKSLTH
UGM FP inh = Mtb UDP-galactopyranose mutase inhibition. purified UGM, fluorescence polarization probe displacement. inhibition, % at 10 µM. 0.06% of 320,000 active. AID 504406; in the data active = inhibition above about 10%, passing the limit was not always enough; inconclusive = no clear call, values can overlap the other calls
GDH-TPI inh = inhibits GDH-TPI coupling enzymes, artifact for Mtb FBA screen | AID 588335 | 1.2% of 360,000 active | inhibition, % at 4.8 µM | GDH-TPI coupled enzyme counterscreen, NADH absorbance; in the data active = inhibition above about 30%
Rv3671c inh = inhibits the M. tuberculosis serine protease Rv3671c; P9WHR9; inhibition, % at 5.96 µM; 0.048% of 320,000 active; in the data active = inhibition above about 38%;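 note: extracellular domain of Rv3671c used as enzyme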
Mtb hypoxia inh = inhibitors of hypoxia-regulated fluorescent reporter in Mycobacterium tuberculosis. M. tuberculosis hypoxia-regulated fluorescent reporter, fluorescence. fluorescence inhibition, % (test concentration not listed). 0.1% of 300,000 active; in the data active = fluorescence inhibition mostly above about 23%, no sharp cut-off; inactive = mostly below about 17%
Each line names hits and unclear results; the compound was inactive in the other large screens.

CCOc1ccccc1Oc1c(C)oc2cc(OC(=O)c3ccco3)ccc2c1=O	none
CC(NC(=O)c1nc[nH]c1C(=O)N1CCN(C(=O)OC(C)(C)C)CC1)C(=O)OC(C)(C)C (configuration not stated)	none (no result: FadD28 binding, Mtb FBA inh, UGM FP inh, GDH-TPI inh, Rv3671c inh)
O=C(O)c1ccc(N/N=C/C(Br)=C/c2ccccc2)cc1	FadD28 binding inconclusive, GDH-TPI inh 65.8 (no result: Mtb hypoxia inh)
Cc1ccc(-c2nc3cc(NC(=O)C(C)C)ccc3o2)cc1	Mtb FBA inh 181 (no result: Mtb hypoxia inh)
Cc1ccsc1C1Nc2ccccc2-c2nc3ccccc3n21 (configuration not stated)	Mtb FBA inh 178
COc1cc(/C=C/c2ccc3cccc([N+](=O)[O-])c3n2)ccc1OCC(=O)O	GDH-TPI inh 45
O=C1NC2=C(C(=O)c3ccccc32)C(c2ccccc2)N1 (configuration not stated)	none
Cc1cc(-c2ccccc2)nc(N(C)C)c1S(C)(=O)=O	none
COc1ccc(/C(O)=C/C(=O)C(=O)Nc2c(C)n(C)n(-c3ccccc3)c2=O)cc1	GDH-TPI inh 34 (no result: Mtb hypoxia inh)
CC(NC(=O)c1ccccc1)C(=O)NN=Cc1cccc([N+](=O)[O-])c1 (configuration not stated)	none (no result: FadD28 binding, Mtb FBA inh, UGM FP inh, GDH-TPI inh, Rv3671c inh)
C=C(C)C(=O)Nc1cccc(C2=NOC3(C2)CC(C(N)=O)N(C(=O)c2ccc(Cl)cc2)C3)c1 (configuration not stated)	none (no result: FadD28 binding, Mtb FBA inh, UGM FP inh, GDH-TPI inh, Rv3671c inh)
Cc1ccc(C=C2CCC(C3CCCC3)C2=O)cc1 (configuration not stated)	none (no result: FadD28 binding, Mtb FBA inh, UGM FP inh, GDH-TPI inh, Rv3671c inh)
O=C(/C(=C/c1ccc(Cl)cc1)c1nc2ccccc2[nH]1)c1cccs1	GDH-TPI inh 31.7 (no result: Mtb hypoxia inh)
Cc1cc(C)c(S(=O)(=O)c2ccccc2C)c(Cl)n1	none
Cc1ccc(CNC(=O)c2c(-c3ccccc3)sc3ccccc23)o1	none
COc1ccc(C(C)=NNC(=O)c2ccc(NS(=O)(=O)c3cccs3)cc2)cc1	none (no result: FadD28 binding, Mtb FBA inh, UGM FP inh, GDH-TPI inh, Rv3671c inh)
O=C(C1=CC(c2coc3ccccc3c2=O)CC(OCc2ccc(CO)cc2)O1)N1CCOCC1 (configuration not stated)	none (no result: FadD28 binding, Mtb FBA inh, UGM FP inh, GDH-TPI inh, Rv3671c inh)
O=C(CCCN1C(=O)/C(=C\c2cccs2)SC1=S)Nc1ccc(O)cc1C(=O)O	none
O=c1[nH]c(/C=C/c2ccc([N+](=O)[O-])cc2)c([N+](=O)[O-])c(=O)[nH]1	GDH-TPI inh 31.2 (no result: Rv3671c inh)
CCOC(=O)c1sc(NC(=O)/C=C/c2ccccc2)nc1C	none
Nc1cccc(-c2nc3ccc(N)cc3s2)c1	Mtb FBA inh 164
Cc1cc(O)c(C)c(O)c1/C=N/NC(=O)c1cccnc1	GDH-TPI inh 31 (no result: Mtb hypoxia inh)
O=C(NN=Cc1ccc2c(c1)OCO2)c1cc2ccccc2o1	none (no result: FadD28 binding, Mtb FBA inh, UGM FP inh, GDH-TPI inh, Rv3671c inh)
CN(C)CCNC(=O)c1cccc2nc3c(ccc4ccccc43)nc12	none (no result: UGM FP inh, Rv3671c inh, Mtb hypoxia inh)
COc1ccc(CC(=O)N/N=C/c2ccc(-c3cccc(C(=O)O)c3)o2)cc1OC	GDH-TPI inh 75 (no result: Mtb hypoxia inh)
Cc1c(N/C=C/C(=O)C(F)(F)F)c(=O)n(-c2ccccc2)n1C	none
O=C(CCCC(=O)Nc1cccc(Br)c1)NN=Cc1cc([N+](=O)[O-])ccc1O	none (no result: FadD28 binding, Mtb FBA inh, UGM FP inh, GDH-TPI inh, Rv3671c inh)
CCN(CC)c1ccc(/C=C2\C(=O)NC(=O)N(CC3CCCO3)C2=O)cc1 (configuration not stated)	GDH-TPI inh 33
CC(C)(C)C(=O)ON=C(N)COc1cccc(Cl)c1	none (no result: FadD28 binding, Mtb FBA inh, UGM FP inh, GDH-TPI inh, Rv3671c inh)
Cc1ccc2nc3nc(NCC4CCCO4)c(C(=O)NC4CCCC4)cc3c(=O)n2c1 (configuration not stated)	Mtb FBA inh 151
CNc1nc(-c2ccc3c(c2)CCN3C(=O)c2cccc(F)c2)cs1	GDH-TPI inh 31
O=[N+]([O-])c1ccc(/C=[N+](\[O-])[C@@H]2CCCC[C@@H]2/[N+]([O-])=C/c2ccc([N+](=O)[O-])o2)o1	GDH-TPI inh 34.0
CCN(/N=C/C=C/c1ccccc1)c1cc(=O)n(C)c(=O)[nH]1	GDH-TPI inh 70 (no result: Mtb hypoxia inh)
COc1cc(/C=C2\CC/C(=C\c3cc(OC)c(O)c(OC)c3)C2=O)cc(OC)c1O	FadD28 binding inconclusive, UGM FP inh 17
Brc1ccc(OCc2nnc3n2CCC3)cc1	Mtb hypoxia inh 36
O=C(NCc1ccccn1)c1cc(-c2ccc(Br)cc2)nc2ccccc12	none
O=C(NCC1CCCO1)c1cccc2c1C(=O)c1ccc(N3CCC(Cc4ccccc4)CC3)cc1S2(=O)=O (configuration not stated)	UGM FP inh 19 (no result: Mtb hypoxia inh)
Cn1c(=O)c2nc3ccccc3nc2n(C)c1=O	none
Nc1cc2sc(-c3ccc(C(=O)O)cc3)nc2cc1Cl	Mtb FBA inh 139 (no result: Mtb hypoxia inh)
C=C(C)C1CC=C(CN2CCN(Cc3ccccc3)CC2)CC1 (configuration not stated)	none
COc1cc(/C=C/c2ccc3c([N+](=O)[O-])cccc3n2)ccc1OCC(=O)O	GDH-TPI inh 39, Mtb hypoxia inh 77
c1ccc2sc(-c3ccncc3)nc2c1	none
O=C1NC(=S)SC1=C1CCCCCC1	GDH-TPI inh 33
CC(=O)Nc1ccc(/C=C/c2ccc3cccc([N+](=O)[O-])c3n2)cc1	GDH-TPI inh 40
COc1ccc(CC(=O)N/N=C/c2ccc(-c3ccc(F)cc3)o2)cc1OC	GDH-TPI inh 45 (no result: Mtb hypoxia inh)
CCCCCCSc1cc(-c2nc3cc(C)ccn3c2NCCCC)ccc1OC	none (no result: Mtb hypoxia inh)
Cc1cccn2c(=O)c3cc(C(=O)NC4CCCCCC4)sc3nc12	none
N#CCC(=O)Nc1ccc(C(=O)OCC(=O)Nc2cccc(C(F)(F)F)c2)cc1	FadD28 binding 11
O=C(Nc1nc2ccc(S(=O)(=O)N3CCCC3)cc2s1)c1ccco1	GDH-TPI inh 39
CC1(C)Cc2c(C#N)c(NCCN3CCOCC3)nc(-c3ccco3)c2CO1	none
COc1cc(/C=C(/C#N)c2ccc(F)cc2)ccc1OCc1ccc(C(=O)O)o1	GDH-TPI inh 45
O=C(CCN1C(=O)S/C(=C\c2ccc(F)cc2)C1=O)Nc1ccc(C(=O)O)c(O)c1	GDH-TPI inh 43 (not shown: Mtb hypoxia inh)
